High-throughput results deposited in PubChem by National Center for Advancing Translational Sciences (NCATS).
IkB sig inh: inhibitors of IkB signaling in ABC-DLBCL cells | ABC-DLBCL IkBa-CBG/CBR dual luciferase ratio, 4 h; response scale: scaled: untreated 0%, proteasome inhibitor 100% | Potency, µM (titrated, usually from 57.1 µM), for inactives: at the highest dose IkBa stabilization activation | 110,000 tested, 0.04% active; active means well fitted curve in the direction sought with a large enough effect in the signal ratio, not every such curve was filed as active; inconclusive means small, poorly fitted or top-dose-only effect, or a change in a side signal; the % refers to the signal ratio;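 further: the direction sought is a rising ratio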
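Luminescence ratio of IκBα-fused green versus native red beetle luciferase in OCI-Ly3 cells, 4 h post-doxycycline with compound; red signal alone, scaled from basal (0%) to zero light (-100%), flagged nonspecific or cytotoxic effects.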
Imprint erasure: induces erasure of genomic imprints in mouse ES cells | mouse ES Peg3-LacZ reporter, beta-gal luminescence, 40 h | Potency, µM (titrated, usually from 60.7 µM), without a hit: at the top dose activity change, positive = activation, hits mostly activators | 110,000 tested, 0.02% active | AID 1948
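Each well holds 300 Peg3LacZ-Neo (maternal) female ES cells incubated 40 h at 37C, 5% CO2. LacZ is measured by BetaGlo luminescence, with AC50 and maximum efficacy derived from dose-response curves.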
p53ts 39C tox: p53ts cell cytotoxicity, nonpermissive temperature; H1299-p53A138V viability at 39C, ATP luminescence, 24 h; Potency, µM (doses to about 46.1 µM), for inactives: at the highest dose activity change, negative = cell killing, hits mostly cytotoxic; 130,000 tested, 1.5% active; AID 902; further: on the % scale 0 is the no-effect control and ±100 the full control effect; nearly all actives have a fitted effect of over 55% in size
p53ts 32C tox: kills p53ts cells at the permissive temperature; H1299-p53A138V at 32C, ATP luminescence viability, 24 h; 130,000 tested, 0.93% active; Potency, µM (series often up to 46.1 µM), without a hit: at the highest dose activity change, negative = cytotoxicity, hits mostly cytotoxic; AID 924;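 further: 0% = DMSO and -100% = full killing by reference compound; nearly all actives have a fitted effect of over 55% in size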
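Viability by ATPlite luminescence after 24 h compound treatment (up to 46 uM) at the permissive 32C. Cells are H1299 carrying p53 A138V. Scale runs from DMSO basal to 100 uM tamoxifen as full kill; AC50 from Hill fits.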
Active calls of the source: *; ! = not confirmed by another sample; [ ] = remark or other dose. Sampled rows, rich in hits. Any-hit rate of the full collection: about 1.7%. Unless noted, the call rests on the fitted dose curve; in most records, active means well fitted curve in the direction sought with a large enough effect; inconclusive means small, poorly fitted or top-dose-only effect, or another doubt; inactive means no such curve, though single readings can be large; an effect the other way counts as inactive or inconclusive. Potency means the concentration at half of the fitted maximal effect.

Results for CN(C)c1ccc(-c2nc(-c3cccs3)c(-c3cccs3)[nH]2)cc1 ?
IkB sig inh: inconclusive; Imprint erasure: -16%[10.9 µM]; p53ts 39C tox: inconclusive; p53ts 32C tox: 13%

Results for CCc1ccc(OCC(=O)Nc2ccc(Cl)c(-c3nc4cc(C)cc(C)c4o3)c2)cc1 ?
IkB sig inh: -1%; Imprint erasure: -10%[10.9 µM]; p53ts 39C tox: -16%; p53ts 32C tox: 3%

How did Clc1ccc(-c2nnc(-c3ccccc3)o2)c(Cl)c1 do in these assays?
IkB sig inh: inconclusive; Imprint erasure: -31%; p53ts 39C tox: 10µM*; p53ts 32C tox: 7.9µM*

Results for O=C(NC1CCN(Cc2ccccc2)C1)c1ccc(Cc2nc3ccccc3[nH]2)cc1 (configuration not stated) ?
p53ts 39C tox: -3%; p53ts 32C tox: -4%

What do the screens show for `Cc1cccc(/C=C(\c2nc3ccccc3[nH]2)S(=O)(=O)c2ccccc2)c1`?
p53ts 39C tox: 4.5µM*; p53ts 32C tox: 4.5µM*

What do the screens show for `CCCCOc1ccccc1C1CC(=O)Nc2cc(C)c(C)cc21` (configuration not stated)?
IkB sig inh: 0%; Imprint erasure: -14%[10.9 µM]; p53ts 39C tox: 10µM*; p53ts 32C tox: -16%

How did CN1CCN(c2ncc3nc(-c4ccccc4)c(=O)n(C)c3n2)CC1 do in these assays?
IkB sig inh: -2%[11.4 µM]; Imprint erasure: 10µM*; p53ts 39C tox: -6%; p53ts 32C tox: 1%

What do the screens show for `COc1ccc(OC)c(C2OCCC=CC2C)c1` (configuration not stated)?
p53ts 39C tox: 9%[9.22 µM]; p53ts 32C tox: -5%[9.22 µM]

What do the screens show for `Cc1sc2ncnc(SCc3ccco3)c2c1C`?
IkB sig inh: inconclusive; Imprint erasure: -8%; p53ts 39C tox: 5%; p53ts 32C tox: 3%

How did O=c1c(-c2cc(F)cc(F)c2)nc2cncnc2n1Cc1ccccc1 do in these assays?
IkB sig inh: 2%[11.4 µM]; Imprint erasure: -18%; p53ts 39C tox: -20%; p53ts 32C tox: -20%

What do the screens show for `CCCCN(CCCNC(=O)c1cc(Nc2ccc(OC)c(OC)c2)nc2ccccc12)Cc1ccccc1`?
IkB sig inh: inconclusive; Imprint erasure: -15%[10.9 µM]; p53ts 39C tox: 13µM*; p53ts 32C tox: -3%

How did Cc1noc(C)c1C(=O)N1CCC2(CC1)CN(c1ccccn1)C2 do in these assays?
IkB sig inh: -1%[11.4 µM]; p53ts 39C tox: 3%; p53ts 32C tox: -9%

Results for C/C(=C\CNc1ncnc2c1ncn2[C@@H]1O[C@@H](CO)[C@@H](O)[C@H]1O)CO ?
IkB sig inh: 0%[11.4 µM]

What do the screens show for `Cc1ccc2cc3cc(C(=O)N4CCCCC4C)oc3nc2c1` (configuration not stated)?
IkB sig inh: 1%; Imprint erasure: -25%; p53ts 39C tox: inconclusive; p53ts 32C tox: 13µM*

Results for Cc1ccn2cc(-c3ccc(C)c(NS(=O)(=O)c4ccc(Cl)cc4)c3)nc2c1 ?
IkB sig inh: inconclusive; Imprint erasure: -6%[10.9 µM]; p53ts 39C tox: -14%; p53ts 32C tox: -5%

What do the screens show for `Cc1ccc2nc(-c3cc(NC(=O)COc4ccc(C)c(C)c4)ccc3Cl)oc2c1`?
IkB sig inh: 2%; Imprint erasure: -16%[10.9 µM]; p53ts 39C tox: 13µM*; p53ts 32C tox: inconclusive

What do the screens show for `COc1cccc(CNC(=O)c2cccc(NC(=O)c3nsc4ccccc34)c2)c1`?
IkB sig inh: inconclusive; Imprint erasure: -12%[10.9 µM]; p53ts 39C tox: inconclusive; p53ts 32C tox: -18%

What do the screens show for `O=c1cc(-c2ccccc2)oc2cc(O[C@H]3O[C@H](CO)[C@@H](O)[C@H](O)[C@@H]3O)c(O)c(O)c12`?
IkB sig inh: 0%[11.4 µM]

How did COc1ccc(CNc2ncnc3ccc(-c4c(C)noc4C)cc23)c(OC)c1 do in these assays?
IkB sig inh: inconclusive; Imprint erasure: -9%; p53ts 39C tox: -25%; p53ts 32C tox: 11%

How did COc1ccc(/C=N/NC(=O)c2cc(-c3ccc(Cl)cc3)n[nH]2)cc1OC do in these assays?
p53ts 39C tox: -23%; p53ts 32C tox: -26%

Results for CCN1C(C)=C(C(=O)OC)C(c2ccccc2)N2C(=O)[C@@]3(C(=O)OC)O[C@@]12C1C(=O)N(C)C(=O)C13 (some centres not stated) ?
p53ts 39C tox: 1%[9.22 µM]; p53ts 32C tox: 7%[9.22 µM]

What do the screens show for `Cc1ccc(NC(=O)CSc2c3c(nc4ccccc24)CCCC3)cc1F`?
IkB sig inh: inconclusive; Imprint erasure: 8%[10.9 µM]; p53ts 39C tox: 16µM*; p53ts 32C tox: inconclusive

How did CN(C)c1ncc2nc(-c3cc(F)cc(F)c3)c(=O)n(Cc3cccs3)c2n1 do in these assays?
IkB sig inh: -3%[11.4 µM]; p53ts 39C tox: 1%; p53ts 32C tox: 1%

How did Cc1ccccc1C(=O)Nc1cccc(NC(=O)c2ccc(C(C)(C)C)cc2)c1 do in these assays?
IkB sig inh: 17%; Imprint erasure: -24%[10.9 µM]; p53ts 39C tox: 13µM*; p53ts 32C tox: 10µM*

Results for Cc1ccc(CS(=O)(=O)c2ncc(Cl)c(C(=O)Nc3nnc(C(C)C)s3)n2)cc1 ?
IkB sig inh: 0%; Imprint erasure: -31%[10.9 µM]; p53ts 39C tox: 5µM*; p53ts 32C tox: 13µM*

How did COc1ccc(CCNC[C@H](O)c2ccc(O)cc2)cc1OC do in these assays?
IkB sig inh: 7%; p53ts 39C tox: 3%; p53ts 32C tox: 4%

Results for Cc1ccc(C(=O)/C=C/Nc2ccccc2C(N)=O)o1 ?
IkB sig inh: inconclusive; Imprint erasure: -45%; p53ts 39C tox: 13µM*; p53ts 32C tox: 13µM*

What do the screens show for `Cc1cc(=O)n2[nH]c(-c3ccccc3)cc2n1`?
IkB sig inh: 2%; Imprint erasure: -39%; p53ts 39C tox: -22%; p53ts 32C tox: -21%

What do the screens show for `CCCCC/C=C\C/C=C\C/C=C\C/C=C\CCCC(=O)C(F)(F)F`?
Imprint erasure: -11%

How did CCN(CCNC(=O)C1CCN(Cc2nc(-c3cccc(Cl)c3)oc2C)CC1)c1ccccc1 do in these assays?
IkB sig inh: inconclusive; Imprint erasure: -20%; p53ts 39C tox: 16µM*; p53ts 32C tox: 13µM*

What do the screens show for `CC(C)c1cccc2c([Si](C)(C)C)c3c(nc12)-c1cccc(=O)n1C3`?
Imprint erasure: -27%; p53ts 39C tox: inconclusive; p53ts 32C tox: inconclusive

Results for Cc1ccc(/C=C/c2onc(C)c2S(=O)(=O)N2CCC(C(=O)N3CCC(N(C)C(C)C)CC3)CC2)cc1 ?
IkB sig inh: 0%; Imprint erasure: -16%[10.9 µM]; p53ts 39C tox: 20µM*; p53ts 32C tox: inconclusive

How did CC(C)Cc1nn2cc(-c3cccc(Br)c3)nc2s1 do in these assays?
IkB sig inh: inconclusive; Imprint erasure: -25%[10.9 µM]; p53ts 39C tox: 10µM*; p53ts 32C tox: 13µM*

What do the screens show for `COc1ccc(CNC(=O)c2nc(S(=O)(=O)Cc3ccccc3)ncc2Cl)cc1`?
IkB sig inh: inconclusive; Imprint erasure: -24%[10.9 µM]; p53ts 39C tox: 5µM*; p53ts 32C tox: 20µM*

Results for Cc1cc(C(=O)CN2C(=O)C3CC=CCC3C2=O)c(C)n1-c1ccccc1 (configuration not stated) ?
IkB sig inh: 3%; Imprint erasure: -22%; p53ts 39C tox: 13µM*; p53ts 32C tox: 10µM*

What do the screens show for `COc1ccccc1OCC(O)Cn1c(=N)n(Cc2ccccc2)c2ccccc21` (configuration not stated)?
IkB sig inh: inconclusive; Imprint erasure: -19%; p53ts 39C tox: -11%; p53ts 32C tox: -18%

What do the screens show for `CC12C=C(/C=C/CCc3ccco3)C(C)(C1)C(CCc1ccco1)CC2=O` (configuration not stated)?
p53ts 39C tox: 19%[9.22 µM]; p53ts 32C tox: 7%[9.22 µM]
